Measurements as given in PubChem BioAssay (NCATS).
Inconclusive results are not listed. The source made the active and inactive calls. The call rests on the fitted dose curve; in most records, active means well fitted inhibition curve with a large enough effect; inconclusive means small, poorly fitted or top-dose-only effect; inactive means flat fitted curve, though single readings scatter.

Experiments:
JCK = test: qHTS profiling for inhibitors of Plasmodium falciparum proliferation (AID 504749);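 further: 0% = DMSO vehicle and full inhibition = artemisinin control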; settings: P. falciparum in erythrocytes, SYBR Green DNA, 72 h; series mostly up to 28.7 µM
Summary of the method: (§1)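 Each compound contacts P. falciparum-infected red blood cells for 72 h at 37 C; lysis buffer (Tris, EDTA, saponin, Triton X, SYBR Green I) is added and fluorescence measured next morning; values normalized to controls.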

N140 = test: as above; settings: P. falciparum in erythrocytes, SYBR Green DNA, 72 h; series mostly up to 28.7 µM
Summary of the method: as §1

P93_24 = test: as above; settings: P. falciparum in erythrocytes, SYBR Green DNA, 72 h; series mostly up to 28.7 µM
Summary of the method: as §1

P94_40 = test: as above; settings: P. falciparum in erythrocytes, SYBR Green DNA, 72 h; series mostly up to 28.7 µM
Summary of the method: as §1

PAD = test: as above; settings: P. falciparum in erythrocytes, SYBR Green DNA, 72 h; series mostly up to 28.7 µM
Summary of the method: as §1

PC15 = test: as above; settings: P. falciparum in erythrocytes, SYBR Green DNA, 72 h; series mostly up to 28.7 µM
Summary of the method: as §1

PC26 = test: as above; settings: P. falciparum in erythrocytes, SYBR Green DNA, 72 h; series mostly up to 28.7 µM
Summary of the method: as §1

PC49 = test: as above; settings: P. falciparum in erythrocytes, SYBR Green DNA, 72 h; series mostly up to 28.7 µM
Summary of the method: as §1

SC27B = test: as above; settings: P. falciparum in erythrocytes, SYBR Green DNA, 72 h; series mostly up to 28.7 µM
Summary of the method: as §1

TAB109 = test: as above; settings: P. falciparum in erythrocytes, SYBR Green DNA, 72 h; series mostly up to 28.7 µM
Summary of the method: as §1

TAB113 = test: as above; settings: P. falciparum in erythrocytes, SYBR Green DNA, 72 h; series mostly up to 28.7 µM
Summary of the method: as §1

TAB165 = test: as above; settings: P. falciparum in erythrocytes, SYBR Green DNA, 72 h; series mostly up to 28.7 µM
Summary of the method: as §1

W2 = test: as above; settings: P. falciparum in erythrocytes, SYBR Green DNA, 72 h; series mostly up to 28.7 µM
Summary of the method: as §1

CRL-7250 = normal cell line; test: Cytotoxic Profiling of Annotated Libraries Using Quantitative High-Throughput Screening (AID 1296008); settings: Five cell lines viability, CellTiter-Glo ATP luminescence, 48-72 h; stronger effect = lower value; on max response: on the % scale 0 is the no-effect control and ±100 the full control effect
Summary of the method: (§2)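 Cells exposed to compounds for 48 or 72 hr at 37 degrees Celsius. Viability read as ATP-coupled luminescence with CellTiter-Glo after 10 min at room temperature.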

HEK293 = test: as above; settings: Five cell lines viability, CellTiter-Glo ATP luminescence, 48-72 h; stronger effect = lower value
Summary of the method: as §2

HaCat [1] = test: as above; settings: Five cell lines viability, CellTiter-Glo ATP luminescence, 48-72 h; stronger effect = lower value
Summary of the method: as §2

KB-3-1 = test: as above; settings: Five cell lines viability, CellTiter-Glo ATP luminescence, 48-72 h, stronger effect = lower value
Summary of the method: as §2

NIH3T3 = test: as above; settings: Five cell lines viability, CellTiter-Glo ATP luminescence, 48-72 h; stronger effect = lower value
Summary of the method: as §2

HACAT [2] = test: qHTS assay to identify novel small-molecules to repurpose for Merkel cell carcinoma treatment (AID 1296009); settings: MCC and control cell lines, CellTiter-Glo viability, 72 h; at 44.8 µM (top of the series) unless noted
Summary of the method: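 Dose-response viability screen; 72 hr exposure at 37 degree celsius; CellTiter-Glo added, 10 min room temperature, luminescence read; RLUs scaled between no-cell and DMSO wells.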
Further: nearly all actives have a fitted effect of over 60% in size.

Cc1c(Cn2ccnc2)c2ccccc2n1CCC(=O)O
inactive: Potency (JCK) | Potency (N140) | Potency (P93_24) | Potency (P94_40) | Potency (PAD) | Potency (PC15) | Potency (PC26) | Potency (PC49) | Potency (SC27B) | Potency (TAB109) | Potency (TAB113) | Potency (TAB165) | Potency (W2) | max response (CRL-7250) 0.62% | max response (HEK293) 1.95% | outcome (HaCat [1]) | max response (KB-3-1) -18.7% | max response (NIH3T3) 3.45% | outcome (HACAT [2])

C=CCNC(N)=S
inactive: Potency (JCK) | Potency (N140) | Potency (P93_24) | Potency (P94_40) | Potency (PAD) | Potency (PC15) | Potency (PC26) | Potency (PC49) | Potency (SC27B) | Potency (TAB109) | Potency (TAB113) | Potency (TAB165) | Potency (W2) | max response (CRL-7250) -5.07% | max response (HEK293) -1.79% | outcome (HaCat [1]) | max response (KB-3-1) -9.92% | max response (NIH3T3) 4.81% | outcome (HACAT [2])

COc1ccc(Cc2cnc(N)nc2N)cc1OC
inactive: Potency (JCK) | Potency (N140) | Potency (P93_24) | Potency (P94_40) | Potency (PAD) | Potency (PC15) | Potency (PC26) | Potency (PC49) | Potency (SC27B) | Potency (TAB109) | Potency (TAB113) | Potency (TAB165) | Potency (W2) | max response (CRL-7250) -8.49% | max response (HEK293) 2.64% | outcome (HaCat [1]) | max response (KB-3-1) -1.92% | max response (NIH3T3) -0.487% | outcome (HACAT [2])

COc1ccc(C(=O)NCc2ccc(OCCN(C)C)cc2)cc1OC
inactive: Potency (JCK) | Potency (N140) | Potency (P93_24) | Potency (P94_40) | Potency (PAD) | Potency (PC15) | Potency (PC26) | Potency (PC49) | Potency (SC27B) | Potency (TAB109) | Potency (TAB113) | Potency (TAB165) | Potency (W2) | outcome (CRL-7250) | max response (HEK293) -0.933% | outcome (HaCat [1]) | max response (KB-3-1) 3.28% | max response (NIH3T3) -3.79% | outcome (HACAT [2])

NS(=O)(=O)c1ccc(C(=O)O)cc1
inactive: Potency (JCK) | Potency (N140) | Potency (P93_24) | Potency (P94_40) | Potency (PAD) | Potency (PC15) | Potency (PC26) | Potency (PC49) | Potency (SC27B) | Potency (TAB109) | Potency (TAB113) | Potency (TAB165) | Potency (W2) | max response (CRL-7250) -10.9% | max response (HEK293) -0.608% | outcome (HaCat [1]) | max response (KB-3-1) 9.5% | max response (NIH3T3) 1.17% | outcome (HACAT [2])

CC(N)CCCC(C)(C)O (stereo not drawn)
inactive: Potency (JCK) | Potency (N140) | Potency (P93_24) | Potency (P94_40) | Potency (PAD) | Potency (PC15) | Potency (PC26) | Potency (PC49) | Potency (SC27B) | Potency (TAB109) | Potency (TAB113) | Potency (TAB165) | Potency (W2) | max response (CRL-7250) -9.12% | max response (HEK293) -17.6% | outcome (HaCat [1]) | max response (KB-3-1) 2.21% | outcome (NIH3T3) | outcome (HACAT [2])

CN(C/C=C/C#CC(C)(C)C)Cc1cccc2ccccc12
inactive: Potency (JCK) | Potency (N140) | Potency (P93_24) | Potency (PAD) | Potency (PC15) | Potency (PC26) | Potency (PC49) | Potency (SC27B) | Potency (TAB109) | Potency (TAB113) | Potency (TAB165) | max response (CRL-7250) -11.8% | max response (HEK293) -4.51% | outcome (HaCat [1]) | max response (KB-3-1) -0.279% | max response (NIH3T3) 2.57% | outcome (HACAT [2])

N[C@@H](Cc1ccc(O)cc1)C(=O)O
inactive: Potency (JCK) | Potency (N140) | Potency (P93_24) | Potency (P94_40) | Potency (PAD) | Potency (PC15) | Potency (PC26) | Potency (PC49) | Potency (SC27B) | Potency (TAB109) | Potency (TAB113) | Potency (TAB165) | Potency (W2) | max response (CRL-7250) 1.09% | max response (HEK293) 3.89% | outcome (HaCat [1]) | max response (KB-3-1) -4.34% | outcome (NIH3T3) | outcome (HACAT [2]) inactive [at 9.27 µM]

Cc1ccc(C(C)C)c(O)c1
inactive: Potency (JCK) | Potency (N140) | Potency (P93_24) | Potency (P94_40) | Potency (PAD) | Potency (PC15) | Potency (PC26) | Potency (PC49) | Potency (SC27B) | Potency (TAB109) | Potency (TAB113) | Potency (TAB165) | Potency (W2) | outcome (CRL-7250) | max response (HEK293) 3.73% | outcome (HaCat [1]) | max response (KB-3-1) 18.3% | max response (NIH3T3) 0.329% | outcome (HACAT [2])

CCCNC(C)(C)COC(=O)c1ccccc1
inactive: Potency (JCK) | Potency (N140) | Potency (P93_24) | Potency (P94_40) | Potency (PAD) | Potency (PC15) | Potency (PC49) | Potency (SC27B) | Potency (TAB109) | Potency (TAB113) | Potency (TAB165) | max response (CRL-7250) -0.75% | max response (HEK293) 3.12% | outcome (HaCat [1]) | max response (KB-3-1) 0.448% | max response (NIH3T3) 4.95% | outcome (HACAT [2])

CN/C(=C\[N+](=O)[O-])NCCSCc1csc(CN(C)C)n1
inactive: Potency (JCK) | Potency (N140) | Potency (P93_24) | Potency (P94_40) | Potency (PAD) | Potency (PC15) | Potency (PC26) | Potency (PC49) | Potency (SC27B) | Potency (TAB109) | Potency (TAB113) | Potency (TAB165) | Potency (W2) | max response (CRL-7250) -2.16% | max response (HEK293) -19.8% | outcome (HaCat [1]) | max response (KB-3-1) 8.03% | max response (NIH3T3) 0.469% | outcome (HACAT [2])

CCOC(=O)c1cccnc1
inactive: Potency (JCK) | Potency (N140) | Potency (P93_24) | Potency (P94_40) | Potency (PAD) | Potency (PC15) | Potency (PC26) | Potency (PC49) | Potency (SC27B) | Potency (TAB109) | Potency (TAB113) | Potency (TAB165) | Potency (W2) | max response (CRL-7250) -2.26% | max response (HEK293) -0.734% | outcome (HaCat [1]) | max response (KB-3-1) 2.38% | max response (NIH3T3) 2.73% | outcome (HACAT [2])

CCS(=O)(=O)CCn1c([N+](=O)[O-])cnc1C
inactive: Potency (JCK) | Potency (N140) | Potency (P93_24) | Potency (P94_40) | Potency (PAD) | Potency (PC15) | Potency (PC26) | Potency (PC49) | Potency (SC27B) | Potency (TAB109) | Potency (TAB113) | Potency (TAB165) | Potency (W2) | outcome (CRL-7250) | max response (HEK293) 1.79% | outcome (HaCat [1]) | max response (KB-3-1) -0.735% | max response (NIH3T3) -2.73% | outcome (HACAT [2])
